Out of some 330,000 compounds screened, about 1,900 (0.58%) were called active. Inconclusive results (about 4%) are left out. Only a sample is shown. Entries with a potency or affinity are not part of this list. Values without a mark were called inactive. No stated cut-off is given here; in the data, inconclusive means inhibition above about 70% without an active follow-up result; inactive means below that.
assay: M. tuberculosis growth inhibition, HTS (AID 449762);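 further: bacterial growth assessed after seven days of incubation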; conditions: M. tuberculosis H37Rv growth inhibition, 7H9 media; at 25 µM; stronger effect = higher value

Going from `COc1ccc(S(=O)(=O)N(C)CC(=O)NCc2ccco2)cc1Cl` to `CCN(CC)S(=O)(=O)c1ccc(NC(=O)c2ccc(Cl)nc2)cc1`, the inhibition rises from 2.22% to 4%.

Compared with `CCCn1nnc(NC(=O)COc2ccccc2Cl)n1`, `CCCn1nnc(NC(=O)COc2ccc(C3CCCCC3)cc2)n1` is higher in inhibition: -5.02% for the first, -1.63% for the second.

First: Cc1cc(C(=O)N(C)CC2CCCN(CCc3ccc(F)cc3)C2)c(C)o1 (configuration not stated)
Second: Cc1ccc(OCc2cc(C(=O)N(C)Cc3nccn3C)no2)cc1C
The inhibition of the first is lower: -2.12% for the first, 8.06% for the second.

First: N=C1c2ccccc2CN1NC(=O)COc1ccc(Cl)cc1
Second: Nc1c(C(=O)c2ccc(Cl)cc2)oc2ccccc12
The inhibition of the first is higher: -8.46% for the first, -21.2% for the second.

First: CCc1nn(CCCC(=O)N2CCc3ccccc3C2)c(=O)c2cc3occc3n12
Second: COc1ccc(Cc2nnc(SCC(=O)N3CCc4ccccc4C3)o2)cc1
The inhibition of the first is higher: -0.11% for the first, -4.27% for the second.

First: CC(=O)c1ccc(NC(=O)CSc2cn[nH]n2)cc1
Second: Cc1ccc(NC(=O)CSc2cn[nH]n2)cc1
The inhibition of the first is higher: 4.87% for the first, -2.03% for the second.

Going from `CCOc1ccc(-n2c(SCC(=O)Nc3ccc(C(=O)O)cc3)nc3ccccc3c2=O)cc1` to `COc1cccc(NC(=O)CSc2nc(O)c(C)c(=O)n2-c2ccc(C)cc2)c1`, the inhibition falls from 1.72% to -11.9%.

Going from `Cc1nnc(NC(=O)CSc2nnc(Cc3cccn3C)n2C)s1` to `COc1ccc(OC)c(NC(=O)CSc2nncc(=O)n2N)c1`, the inhibition rises from -5.68% to -3.14%.

Compared with `Cc1ccc(S(=O)(=O)N(C)C)cc1NC(=O)c1cccnc1Oc1ccccc1`, `COc1ccc(NS(=O)(=O)c2ccc(C)c(C(=O)NNC(=O)c3ccccc3O)c2)cc1` is higher in inhibition: -2.85% for the first, 5.14% for the second.

First: O=C(Nc1ccc2c(c1)OCO2)c1cnn2c1NC(c1ccco1)CC2C(F)(F)F (configuration not stated)
Second: C[C@H](NC(=O)C1CC(=O)N(c2ccc3c(c2)OCCO3)C1)C(=O)NCc1ccco1 (some centres not stated)
The inhibition of the first is lower: -5.12% for the first, 0.57% for the second.

Compared with `COc1ccc(-c2[nH]ncc2CN(C)Cc2ccccn2)c(OC)c1`, `COc1ccc(-c2noc(-c3ccco3)n2)cc1OC` is lower in inhibition: 4.69% for the first, -0.61% for the second.

Going from `O=C(NCc1ccccn1)c1cc2c(ccc3ccccc32)oc1=O` to `Cc1ccccc1C(=O)Nc1cccc(-c2cn3ccccc3n2)c1`, the inhibition rises from -2.34% to 35.7%.

First: CCOC(=O)N1CCC(N2Cc3cccc(C(=O)Nc4cc(F)ccc4F)c3C2=O)CC1
Second: CCOC(=O)c1ccccc1NC(=O)c1cccc2c1C(=O)N(C1CCN(C(=O)OCC)CC1)C2
The inhibition of the first is higher: -1.17% for the first, -3.66% for the second.

Compared with `Cc1ccc(C2C3=C(CCCC3=O)N=C3c4ccccc4C(=O)C32)cc1` (configuration not stated), `O=C1CCCC2=C1C(c1ccccc1)C1C(=O)c3ccccc3C1=N2` (configuration not stated) is lower in inhibition: 4.41% for the first, 0.55% for the second.

Compared with `CCO[C@@H]1OC(C(=O)NCc2ccccc2)=C[C@H](C)[C@H]1CCCO`, `CCC(Sc1ccccc1C(=O)O)C(=O)O` (configuration not stated) is higher in inhibition: 0.33% for the first, 5.4% for the second.

First: CCOC(=O)CSC1=C(C#N)C(C)C2=C(CCCC2=O)N1 (configuration not stated)
Second: CCOC(=O)CSC1=C(C#N)C(c2ccccc2C)C2=C(CCCC2=O)N1 (configuration not stated)
The inhibition of the first is higher: 10.6% for the first, -2.12% for the second.

Compared with `Clc1cccc(CN2CCSCC2)c1Cl`, `Cc1cccc(C(=O)OCC(=O)N2CCCCCC2)c1O` is higher in inhibition: 5.96% for the first, 20.7% for the second.

Going from `COc1ccc(/C=C/c2c(-c3cccc(C)c3)oc3ccc(N4CCOCC4)cc23)cc1` to `O=C(OCc1ccc(O)cc1)c1c(-c2ccsc2)oc2ccc(N3CCOCC3)cc12`, the inhibition rises from -2.46% to -0.88%.

Compared with `COc1ccc(-c2cc(C(=O)O)c3c(C)nn(-c4ccccn4)c3n2)cc1`, `CCOC(=O)c1cc(-c2ccncc2)nc2c1c(C)nn2-c1ccccn1` is lower in inhibition: 10.2% for the first, 0.76% for the second.

Going from `O=C(NC1CCCC1)C(c1ccncc1)N(C(=O)c1csnn1)C1CCCC1` (configuration not stated) to `CC(=O)c1cccc(S(=O)(=O)NCCC(=O)NC2CCCCCC2)c1`, the inhibition falls from 3.35% to 2.95%.

Going from `Nc1nc(-c2ccc(Cl)cc2)c(S(=O)(=O)c2ccccc2)s1` to `Cc1nnsc1S(=O)(=O)c1ccccc1`, the inhibition rises from -1.98% to -0.59%.

Compared with `COc1ccc(N(CC(=O)NC2CCCC2)S(=O)(=O)c2c(C)[nH]c(=O)[nH]c2=O)cc1`, `CC(=O)N1CC(C)Sc2ccc(S(=O)(=O)NC3CCCCC3)cc21` (configuration not stated) is higher in inhibition: -3.45% for the first, 0.78% for the second.

Compared with `Cc1ccc(OCCNC(=O)CNC(=O)c2ccc(C)cc2)cc1`, `COc1ccc(OCC(O)CNC(C)c2ccccc2)cc1` (configuration not stated) is lower in inhibition: 5.29% for the first, -6.83% for the second.

Going from `Cc1cc(CN(C)C(=O)c2cc(COc3ccc(C)c(C)c3)on2)on1` to `COc1ccc(Cc2nc3ccc(C(=O)N(C)C(C)c4nccs4)cc3o2)cc1` (configuration not stated), the inhibition falls from 7.13% to 1.57%.

Going from `Cc1cc(C)c(NC(=O)C(C)(C)C)c(Cl)c1` to `Cc1c(Cl)cccc1NC(=O)Nc1cc(C(C)(C)C)nn1C`, the inhibition rises from -1.65% to 2.96%.

First: COc1ccc(C(CNC(=O)C(C)(C)Oc2ccc(Cl)cc2)N2CCCCC2)cc1 (configuration not stated)
Second: COc1ccc(C(CNC(=O)C(C)(C)Oc2ccc(Cl)cc2)N2CCCC2)cc1 (configuration not stated)
The inhibition of the first is lower: -12.8% for the first, -9.42% for the second.

Compared with `O=C(O)c1ccccc1/C=N/Nc1ccc(S(=O)(=O)N2CCCC2)cc1[N+](=O)[O-]`, `Cc1cccc(C)c1OCCOC(=O)c1cccc(S(=O)(=O)N2CCOCC2)c1` is lower in inhibition: -1.83% for the first, -2.97% for the second.

Going from `COc1ccc(-c2ccc([C@H]3[C@H]4C=CC[C@@H](C)[C@@H]4C(=O)N3Cc3ccccc3)c(F)c2)cc1C` to `COc1ccc(CN2CCN(Cc3cccc(Oc4ccccc4)c3)CC2)c(OC)c1OC`, the inhibition rises from -3.73% to 22.7%.

Going from `CC1(c2ccc(Cl)cc2Cl)OCC(Cn2ccnc2)O1` (configuration not stated) to `CCC(C)n1ncn(-c2ccc(N3CCN(c4ccc(OCC5COC(Cn6cncn6)(c6ccc(Cl)cc6Cl)O5)cc4)CC3)cc2)c1=O` (configuration not stated), the inhibition falls from -2.41% to -3.37%.

First: FC(F)(F)c1cc(N2CCNCC2)c2ccccc2n1
Second: COc1ccccc1N1CCN(S(=O)(=O)c2ccc(Br)s2)CC1
The inhibition of the first is higher: 4.5% for the first, -5.24% for the second.

Compared with `COc1ccc2cc(S(=O)(=O)NCc3cccnc3)ccc2c1`, `CCN(c1cccc(C)c1)S(=O)(=O)c1nnc(NC(=O)c2ccco2)s1` is higher in inhibition: -6.19% for the first, -5.15% for the second.

Compared with `Oc1ccccc1-c1nnc(COc2ccc(Cl)cc2Cl)o1`, `c1ccc(OCc2nnc(-c3ccccc3)o2)cc1` is higher in inhibition: 2.32% for the first, 3.84% for the second.

Going from `Cc1nnc(NC(=O)CCC(=O)NC2CCCCCCC2)s1` to `O=C(O)CCC(=O)Nc1nnc(C(F)(F)F)s1`, the inhibition rises from 2.33% to 5.81%.

Going from `CCN(CC)S(=O)(=O)c1ccc(NC(=O)c2ccc(Sc3nncn3C)c([N+](=O)[O-])c2)cc1` to `Cn1nc(C(C)(C)C)cc1NC(=O)Nc1ccc(Cl)cc1`, the inhibition rises from 3.9% to 6.33%.

First: COCCn1c(O)c(/C=N/NC(=O)CSC(=S)N2CCCC2)c(=O)[nH]c1=S
Second: COc1ccc(-c2nnc(SCC(=O)N3CCCC3)o2)cc1
The inhibition of the first is lower: -6.24% for the first, -2.88% for the second.

Going from `CCOc1ccccc1NC(=O)C1CCCN(c2c(CC)c(C)nc3ncnn23)C1` (configuration not stated) to `COc1ccc(-n2nc3c(N4CCC(C(=O)NCc5ccccc5C)CC4)nnc(C)c3c2C)cc1`, the inhibition rises from 3.2% to 8.33%.

Compared with `Cc1csc(NC(=O)c2c(O)c3c(n(CC(C)C)c2=O)CCCC3)n1`, `CC(C)Cn1c2c(c(O)c(C(=O)Nc3nccs3)c1=O)CCCC2` is lower in inhibition: 65.9% for the first, 8.72% for the second.

Compared with `CC(=C1C(=O)c2ccccc2C1=O)N1CCN(c2ccc(F)cc2)CC1`, `COc1ccccc1-c1cc(C(=O)N2CCN(c3ccccc3)CC2)no1` is lower in inhibition: -0.18% for the first, -4.77% for the second.

Compared with `O=C(O)c1ccccc1SSc1ccccc1C(=O)O`, `NC(=O)NCC(=O)N1CCC(C(O)(c2ccccc2)c2ccccc2)CC1` is lower in inhibition: -0.04% for the first, -4.38% for the second.

Compared with `Cn1c(C(=O)N2CCCC(C(=O)NCCCSC3CCCCC3)C2)cc2sccc21` (configuration not stated), `O=C(COc1ccc(S(=O)(=O)N2CCOCC2)cc1)N1CCCCCC1` is lower in inhibition: 67.2% for the first, -3.92% for the second.

Compared with `Cc1cc(C)n2nc(N)c(N=Nc3ccc4c(c3)OCO4)c2n1`, `Cc1cc(C)n2nc(N)c(N=Nc3ccc(Cl)cc3)c2n1` is higher in inhibition: 1.48% for the first, 5.04% for the second.

Going from `CC(C)CNC(=S)N(CCN(C)C)Cc1cc2cc3c(cc2[nH]c1=O)OCCO3` to `COC(CNC(=O)CNC(=S)N(CCCN1CCOCC1)Cc1cccs1)OC`, the inhibition rises from -7.36% to 12.5%.

First: COc1cccc(C(=O)OCC(=O)N2CCc3ccccc3C2)c1OC
Second: CC(C)(C)c1ccc(C(=O)N2CCN(Cc3ccccc3)CC2)cc1
The inhibition of the first is lower: -0.41% for the first, 4.6% for the second.

First: CC(C)c1ccc(OCC(O)CNC(C)c2ccccc2)cc1 (configuration not stated)
Second: Cc1ccc(-n2nc3c(N4CCC(C(=O)NCCc5ccccc5C)CC4)nnc(C)c3c2C)cc1
The inhibition of the first is higher: 15.1% for the first, 5.89% for the second.

Going from `Cc1nc(Nc2ccc(Br)cc2Br)c([N+](=O)[O-])c(=O)[nH]1` to `Cc1nc(-c2ccc(S(=O)(=O)Oc3ccccc3Cl)s2)cs1`, the inhibition rises from 0.85% to 4.35%.

Going from `CCc1cc2c(Sc3nc4ccccc4s3)ncnc2s1` to `Cc1sc2ncnc(Sc3nc4ccccc4s3)c2c1C`, the inhibition falls from 11.1% to -4.93%.
